Bioassay records as filed in PubChem BioAssay.
ADAM17 inh: inhibits human ADAM17; inhibition, % at 6.95 µM; AID 720648; recombinant ADAM17, EDANS/DABCYL FRET peptide cleavage; hit rate 0.83% among 370,000;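 active means inhibition above the mean of compounds lying between control limits plus 3 SD, set per campaign, cut at about 8.5% in these data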;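 further: 0% = DMSO-only wells as the low control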
ADAM10 inh: ADAM10 inhibition, QFRET primary screen; O14672; inhibition, % at 7 µM; recombinant ADAM10, EDANS/DABCYL FRET peptide cleavage, 3 h; hit rate 0.62% among 370,000;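 active means inhibition above a per-campaign cutoff equal to the mean of compounds falling between control-based bounds plus 3 SD, cut at about 20% in these data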;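 further: 0% = DMSO wells while the 100% control is not disclosed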
Target sequence (O14672 214-748 limits assumed): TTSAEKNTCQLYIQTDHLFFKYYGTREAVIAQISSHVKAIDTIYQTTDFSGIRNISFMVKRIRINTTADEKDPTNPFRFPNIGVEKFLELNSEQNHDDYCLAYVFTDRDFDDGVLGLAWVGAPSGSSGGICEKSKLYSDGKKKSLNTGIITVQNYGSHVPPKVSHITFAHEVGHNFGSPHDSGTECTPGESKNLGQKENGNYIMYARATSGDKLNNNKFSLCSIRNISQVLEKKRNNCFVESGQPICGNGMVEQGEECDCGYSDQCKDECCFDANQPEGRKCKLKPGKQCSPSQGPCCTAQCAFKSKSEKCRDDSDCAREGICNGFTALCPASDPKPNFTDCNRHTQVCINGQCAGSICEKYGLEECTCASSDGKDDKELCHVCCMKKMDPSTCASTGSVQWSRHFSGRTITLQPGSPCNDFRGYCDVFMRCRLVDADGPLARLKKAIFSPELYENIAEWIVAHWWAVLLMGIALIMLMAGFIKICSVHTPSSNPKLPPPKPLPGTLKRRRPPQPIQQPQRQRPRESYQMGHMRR
HGIII-sPLA2 inh: Blocks human group III sPLA2 activity. QFRET BODIPY PC-A2 liposome hydrolysis, fluorescence. inhibition, % at 12.2 µM. hit rate 0.56% among 370,000. AID 743126;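 active means inhibition above mean plus 3 SD of compounds lying within the high and low control bounds, cut at about 19% in these data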;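 further: 0% = median of test compound wells and 100% = no enzyme DMSO wells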
GRIN3A LBD mod: modulates the human NR3A ligand-binding domain | NR3A LBD differential scanning fluorimetry, Tm shift; 0% = protein alone, 100% = glycine-bound protein | hit rate 2.5% among 340,000 | Tm shift relative to glycine control, % at 25 µM;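 active means melting temperature shift of at least 10% of the positive control shift, at one fixed dose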
FAS-TE inh: FAS thioesterase (human) inhibition. P49327. recombinant FAS-TE, OMFH fluorogenic substrate, fluorescence endpoint. inhibition, % at 15 µM. hit rate 0.67% among 360,000;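 active means compounds whose normalised, plate-corrected inhibition of enzyme fluorescence in the single-dose primary screen is 50% or more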;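 further: 0% = DMSO with enzyme and 100% = substrate without enzyme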
sPLA2 confirm: human GIII-sPLA2 inhibition, confirmation | hit rate 34% among 2,000 | AID 743280 | recombinant hGIII-sPLA2, BODIPY PC-A2 QFRET fluorescence | inhibition, % at 12.2 µM | shares compounds with HGIII-sPLA2 inh;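 active means mean inhibition across triplicates above the hit cutoff set in the earlier primary screen, cut at about 19% in these data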;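 further: 0% = enzyme with DMSO and 100% = DMSO wells lacking enzyme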
535nm interf: 535nm fluorescence interference, HGIII-sPLA2 counter-screen. AID 743282. BODIPY FL product fluorescence interference, QFRET. inhibition, % at 12.2 µM. shares compounds with HGIII-sPLA2 inh. hit rate 8.5% among 2,000;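 active means average inhibition above the solvent-only control mean plus 3 SD, cut at about 6% in these data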;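 further: 0% = DMSO with substrate plus product and 100% = DMSO with substrate alone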
BODIPY interf DR: interferes with 535nm fluorescence in dose response counter-screen; shares compounds with HGIII-sPLA2 inh; BODIPY FL product fluorescence interference, cell-free; IC50, µM; 240 tested, under 10 active; AID 743455;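 active means IC50 at or below 10 µM; inactive means IC50 above 10 µM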
Starred values were filed as active, the others as inactive; i = inactive; . = no result given. Hits are enriched below; roughly 4.3% of the tested compounds scored in any of these assays.

SMILES | ADAM17 inh | ADAM10 inh | HGIII-sPLA2 inh | GRIN3A LBD mod | FAS-TE inh | sPLA2 confirm | 535nm interf | others
O=C1C2C3C=CC(CC3)C2C(=O)N1/N=C/c1ccc(O)c(O)c1 (configuration not stated) | 2 | -8 | 11 | 1 | -7 | . | .
Cc1ccc(C(=O)NNC(=S)NC(=O)c2ccco2)cc1 | 2 | 4 | 22* | 7 | -4 | 32* | -7 | BODIPY interf DR=>122
COC(=O)[C@H](CC(C)C)N1Cc2nnn(CC3CCCCC3)c2-c2cc(F)ccc2S1(=O)=O | 2 | 4 | 1 | . | . | . | .
COc1ccc2nc(-c3ccccc3)[nH]c2c1 | -133 | i | 1 | -6 | -2 | . | .
COc1cccc(-c2csc(N3CCN(C(=S)Nc4ccccc4)CC3)n2)c1 | 5 | 5 | 19* | 4 | 17 | 11 | -4
Cc1c(NC(=S)N/N=C\c2ccccc2O)c(=O)n(-c2ccccc2)n1C | -19 | -90 | 34* | -19 | -3 | 11 | -2
N#CC(c1c(Cl)cccc1N1CCCCC1)N1CCCCC1 (configuration not stated) | -4 | -2 | 1 | . | . | . | .
CN(C)S(=O)(=O)c1cccc(C(=O)NCCOC(=O)c2cc(F)c(F)cc2Cl)c1 | 1 | 3 | -7 | 2 | 4 | . | .
O=C(NCc1ccccc1)C1(C(=O)C2CC2)CC(c2ccccn2)=NO1 (configuration not stated) | 2 | -3 | 5 | . | . | . | .
O=C(CN(C1CC1)S(=O)(=O)c1ccc(S(=O)(=O)NC2CCCCC2)cc1)Nc1ccccc1 | 5 | 10 | -58 | -1 | 16 | . | .
O=C(COC(=O)C1COc2ccccc2O1)Nc1ccc(Cl)cc1 (configuration not stated) | 0 | 10 | -2 | -5 | -5 | . | .
COc1ccc(C(=O)Nc2ccc3c(c2)C(=O)N(C)[C@H]2CC[C@H](CC(=O)NCC4CC4)O[C@@H]2CO3)cc1 | -7 | 0 | -11 | . | . | . | .
COc1ccc(C(=O)NNC(=O)COc2ccc(Cl)cc2)c(OC)c1 | -3 | 1 | 25* | 0 | -1 | 12 | -7
CC1CCC2(CCC(=O)N2CCCOC(=O)c2ccccc2)CC1 (configuration not stated) | 1 | 5 | 6 | . | . | . | .
CC(C)(C)NC(=S)NNC(=O)c1ccncc1 | -2 | -1 | 23* | 2 | -9 | 7 | -5
C=CCN1C(=O)[C@@H](CC(=O)NCc2cccc(C(F)(F)F)c2)[C@]2(C(=O)OC)CCCCC=C12 | 1 | 0 | -7 | . | . | . | .
Cc1ccc(NC(=O)NNC(=O)c2cc3ccccc3cc2O)cc1 | -10 | -5 | 27* | -2 | -14 | 15 | -4
Cc1cccc(NNC(=S)Nc2c(C)cccc2C)c1 | 0 | 10 | 19* | -1 | -1 | 29* | -4 | BODIPY interf DR=>122
CN(C)c1ccc(NC(=O)/C=C/c2c(Cl)cccc2Cl)cc1 | 4 | 18 | 31* | -6 | -2 | 18 | 8.4*
O=C(O)/C=C/C(=O)NCCc1ccc(Cl)cc1 | -3 | -1 | 22* | -2 | -4 | 6 | -4
O=C(N/N=C/c1ccc2c(c1)OCO2)c1ccc(Br)o1 | -13 | -39 | 19* | 6 | -7 | 1 | -6
N#CCC(=O)N/N=C/c1cn(Cc2ccccc2C#N)c2ccccc12 | -3 | -1 | -4 | 10 | -5 | . | .
COc1ccc(NC(=O)Nc2cccc(F)c2)c(OC)c1 | 0 | 3 | -4 | 5 | 0 | . | .
c1ccc2c(C(c3nnnn3-c3ccc4c(c3)OCCO4)N3CCCCC3)ccnc2c1 (configuration not stated) | 3 | 5 | 2 | . | 4 | . | .
Nc1ccc(N=Nc2ccccc2O)c(N)c1 | -14 | -59 | 21* | 6 | 8 | 56* | 21*
SMILES | ADAM17 inh | ADAM10 inh | HGIII-sPLA2 inh | GRIN3A LBD mod | FAS-TE inh | sPLA2 confirm | 535nm interf | others
Cc1cc(Br)cc(C)c1NC(=O)c1ccccc1[N+](=O)[O-] | 0 | -6 | 21* | 1 | -1 | 4 | -7
Cc1cc(C)c2nc(NNC(=O)c3ccc(S(=O)(=O)N4CCCCC4)cc3)sc2c1 | 8 | 9 | 46* | 0 | 2 | 53* | -2 | BODIPY interf DR=>122
COc1ccc(N2C[C@H](C)[C@@H](CC(=O)Nc3ccccc3)C2=O)cc1 | -2 | -6 | 6 | . | -6 | . | .
Oc1ccc(CCc2ccccc2)c2cccnc12 | 2 | -3 | 26* | . | . | 21* | -3
S=c1[nH]cc(-c2ccc(Cl)cc2)n1Cc1ccccc1 | 5 | 15 | 24* | 2 | -2 | 9 | 2
CN(C)c1ccc(C(=S)Nc2ccccc2)cc1 | -6 | -17 | 22* | -3 | 3 | 21* | 3
COc1ccccc1CCNC(=O)c1cc(-c2ccccn2)nc2ccccc12 | -3 | -5 | 20* | 0 | -3 | -7 | -22
CS(=O)(=O)c1ccccc1C(=O)Nc1ccc(-c2nc3ccccc3[nH]2)cc1 | 3 | 6 | -2 | -6 | -4 | . | .
CC(C)(C)N(Cc1cn(Cc2ccccc2)nn1)S(=O)(=O)c1ccc(N2CCCCC2)cc1Br | 2 | 6 | -3 | . | . | . | .
O=c1oc(-c2ccc(Cl)c(Cl)c2)nn1-c1ccc(C(F)(F)F)cn1 | -3 | -3 | 30* | 1 | 6 | 23* | 7.8*
CN1CCN(CC(=O)Nc2ccccc2C(F)(F)F)CC1 | 1 | -13 | 22* | 1 | -5 | 7 | -5
CCOC(=O)N1CCN(S(=O)(=O)c2ccc(C(=O)NNc3nc4c(C)cccc4s3)cc2)CC1 | 8 | 8 | 33* | -26 | 11 | 39* | -1 | BODIPY interf DR=>122
NC(c1csc(NC(=O)c2cccc(OC(F)(F)F)c2)n1)c1ccccc1Cl (configuration not stated) | 0 | 6 | 37* | . | -14 | 25* | 0
O=C(CCSCCc1ccccn1)Nc1cc(F)ccc1F | 4 | -9 | 19* | -3 | -9 | 1 | -7
COC(=O)C1=C(C)N(C)C(=NCc2cc(OC)c(OC)c(OC)c2)NC1c1cccc(Cl)c1 (configuration not stated) | -1 | 0 | -4 | . | . | . | .
CCCC(=O)N1CCC[C@]2(CC[C@@H](CCC(=O)N(CC)CC)O2)C1 | -1 | -2 | 7 | . | . | . | .
Nc1cc(N)c2c(c1)C(=O)c1ccccc1-2 | 2 | 4 | 20* | -7 | -5 | 38* | 4 | BODIPY interf DR=>122
CCOC(=O)c1cn(-c2c(Cl)cccc2Cl)c2cc(Cl)c([N+](=O)[O-])cc2c1=O | -4 | -12 | 1 | -5 | 24 | . | .
CCCCCCCCNS(=O)(=O)CC1NCc2cc(F)ccc21 (configuration not stated) | 0 | 1 | -4 | . | . | . | .
CCn1c(SCC(=O)NN=Cc2cc(OC)ccc2OC)nnc1-c1ccc(OC)cc1 | -20 | -77 | -4 | . | . | . | .
C#CCOCCOCCOCCNc1nc(N2CCN(C(=O)[C@H](CCCCN)n3cc([C@@H](N)C(C)CC)nn3)CC2)nc(N2CCN(C(=O)[C@H](CCCCN)n3cc([C@@H](N)C(C)CC)nn3)CC2)n1 (some centres not stated) | -5 | -12 | 20* | . | . | -2 | -44
